Test [1] is described as follows: CCTE_Shafer_MEA_dev_mutual_information_norm: CCTE's Neural Network Formation Assay for Mutual Information Normalization, Shafer Lab (AID 2284091).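 For AC50: mutual information between electrodes summarised as area under curve across four recording days; potency is for a decrease in mutual information relative to DMSO.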 An outline of the steps:
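Developing rat cortical networks on 16-electrode MEA wells are treated throughout formation (DIV 0–12). Shared electrode information is recorded four times, converted to area-under-curve, and fitted for decreases against DMSO vehicle.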

Test [2] is described as follows: CCTE_Shafer_MEA_dev_correlation_coefficient_mean: CCTE's Neural Network Formation Assay for Mean Correlation Coefficient, Shafer Lab (AID 2284093).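 For AC50: well mean pairwise spike train correlation integrated as AUC over recording days 5 to 12; potency fitted for loss of correlation relative to DMSO vehicle wells.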 An outline of the steps:
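Spontaneous activity recorded on days 5, 7, 9 and 12 post-plating; pairwise spike correlations are averaged across active electrodes and collapsed to an area-under-curve. Rat cortical cultures are dosed from plating through 12 days, with compound renewed at media changes.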

Test [3] can be described thus: TAMU_PeakParms_SingleDonor1434_Chronotropy: Texas A&M University (TAMU) 1.5-hr Human Induced Pluripotent Stem Cell (iPSC)-derived Cardiomyocytes Calcium (Ca+2) Flux Assay for Cardiotoxicity: Chronotropy (changes in peak frequency) (AID 2284217). The following applies: actives raise or lower the signal. An outline of the steps: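 iPSC-derived cardiomyocytes (single donor 1434) dosed at 0.2, 1, 10 and 100 uM in 0.5% DMSO for 1.5 h at 37C; Ca2+ dye fluorescence gave average beat frequency. Zero-beat points removed; bidirectional fit versus DMSO, POD as EC05.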

Test [4] in a line: IUF_NPC1b_proliferation_BrdU_72hr: Leibniz Research Institute for Environmental Medicine (IUF) 72-hour Neural Progenitor Cell Bromodeoxyuridine (BrdU) Proliferation Assay (NPC1b) (AID 2284207). The method, boiled down: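 Proliferation of primary human neural progenitor cells: 72 h compound treatment at 37C, 5% CO2, pH 7.2-7.6, in EGF/FGF-containing medium. Readout is BrdU uptake (last 16 h) by chemiluminescent ELISA, normalised to DMSO.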

Test [5] can be described thus: IUF_NPC1a_proliferation_area_72hr: Leibniz Research Institute for Environmental Medicine (IUF) 72-hour Neural Progenitor Cell Proliferation Area Assay (NPC1a) (AID 2284208). An outline of the steps: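 Read-out: increase in sphere area over 72 h by automated phase-contrast imaging, fitted in positive direction versus DMSO baseline. One hNPC sphere (0.25-0.35 mm) per well in EGF/FGF medium; growth-factor withdrawal served as positive control.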

Test [6] is described as follows: IUF_NPC1_viability_72hr: Viability Assessment at 72 hours in the Leibniz Research Institute for Environmental Medicine (IUF) Neural Progenitor Cell Proliferation Assay (NPC1) (AID 2284209). An outline of the steps:
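Human fetal-cortex neural progenitor spheres (0.25–0.35 mm, one per well) grown in EGF/FGF proliferation medium at 37C, pH 7.2-7.6, exposed 72 h without renewal; viability read as alamar blue resazurin-to-resorufin fluorescence relative to DMSO.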

Test [7] is described as follows: CCTE_Mundy_HCI_Cortical_Synap_Neur_Matur_NeuriteSpotCountPerNeuriteLength: CCTE's Synaptogenesis and Neurite Maturation Assay in rat cortical cells for Neurite Spot Count per Neurite Length, Mundy Lab (AID 2284210). The method, boiled down: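 Primary rat cortical neurons, compound exposure DIV 7–12, 288.33 h endpoint. Hoechst, anti-MAP2 and anti-synaptophysin labelling; neurite-associated puncta per neurite length scored by automated imaging relative to DMSO controls.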

Test [8] is described as follows: CCTE_Mundy_HCI_Cortical_Synap_Neur_Matur_BPCount: CCTE's Synaptogenesis and Neurite Maturation Assay in rat cortical cells for Branch Point Count, Mundy Lab (AID 2284211). An outline of the steps:
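Branch point number is quantified by automated imaging of fluorescently labelled neurites and synapses in rat primary cortical neurons exposed from DIV 7 to DIV 12. Activity is analysed relative to DMSO negative control.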

The nature of test [9]: CCTE_Mundy_HCI_Cortical_NOG_NeuriteCount: CCTE's Neurite Outgrowth Assay in rat cortical cells for Neurite Count, Mundy Lab (AID 2284212).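 Note: cells fixed about two days after chemical exposure began.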 An outline of the steps: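 Neurite number per cell from high-content imaging of betaIII-tubulin immunostaining, with Hoechst nuclear counterstain.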
Test [10] is described as follows: CCTE_Mundy_HCI_Cortical_NOG_NeuriteLength: CCTE's Neurite Outgrowth Assay in rat cortical cells for Neurite Length, Mundy Lab (AID 2284213).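 For AC50: neurites imaged about 48 to 50 h after chemical exposure began.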 The method, boiled down:
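Neurite length was read by high-content imaging of βIII-tubulin-labelled neurites in rat primary cortical cultures. Activity was fitted relative to DMSO.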

Test [11] in a line: CCTE_Mundy_HCI_Cortical_Synap_Neur_Matur_NeuriteLength: CCTE's Synaptogenesis and Neurite Maturation Assay in rat cortical cells for Neurite Length, Mundy Lab (AID 2284214). The method, boiled down: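 Rat primary cortical cells were plated, treated with AraC at DIV 5 to arrest glial growth, then chemical-dosed with media change at DIV 7 through DIV 12. Fixed cells stained for MAP2, synaptophysin and Hoechst; neurite length quantified by high-content imaging.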

A short description of test [12]: CCTE_Mundy_HCI_Cortical_Synap_Neur_Matur_NeuriteSpotCountPerNeuron: CCTE's Synaptogenesis and Neurite Maturation Assay in rat cortical cells for Neurite Spot Count per Neuron Count, Mundy Lab (AID 2284215). The method, boiled down: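 Rat primary cortical cells received AraC at DIV 5, then chemicals with a media change at DIV 7, and were fixed at DIV 12. Synaptophysin puncta on MAP2-stained neurites per neuron were counted by high-content imaging, fitted relative to DMSO.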

A short description of test [13]: CCTE_Mundy_HCI_Cortical_Synap_Neur_Matur_SynapseCount: CCTE's Synaptogenesis and Neurite Maturation Assay in rat cortical cells for Synapse Count, Mundy Lab (AID 2284218). An outline of the steps: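 Rat primary cortical cells in 96-well plates received AraC at DIV 5 and were dosed with chemicals at DIV 7 with media change, through DIV 12 (288.33 h). Synapses per neuron counted by high-content imaging of MAP2/synaptophysin/Hoechst staining, versus DMSO baseline.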

The nature of test [14]: CCTE_Mundy_HCI_Cortical_Synap_Neur_Matur_NeuriteCount: CCTE's Synaptogenesis and Neurite Maturation Assay in rat cortical cells for Neurite Count, Mundy Lab (AID 2284222).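 For outcome: exposure from day 7 to day 12 in vitro with readout at day 12.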 The method, boiled down:
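Rat primary cortical cells; AraC added at DIV 5, chemicals dosed with media change at DIV 7 through DIV 12. MAP2/synaptophysin/Hoechst immunostaining, high-content imaging of neurite number; fitted relative to DMSO.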

Test [15] in a line: CCTE_Mundy_HCI_Cortical_Synap_Neur_Matur_CellBodySpotCount: CCTE's Synaptogenesis and Neurite Maturation Assay in rat cortical cells for Cell Body Spot Count, Mundy Lab (AID 2284223). An outline of the steps: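 Rat primary cortical cultures received AraC at DIV 5 to arrest glia, were dosed with chemical at DIV 7 with media change, and were fixed at DIV 12 (288.33 h). Synaptophysin puncta on MAP2-positive cell bodies per neuron were counted by high-content imaging versus DMSO.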

Test [16] in a line: UKN4_HCS_LUHMES_neurite_outgrowth: University of Konstanz (UKN) Leist Lab Neurite Outgrowth Assay in human LUHMES cells (UKN4) (AID 2284206). The settings on record: actives raise or lower the signal. The method, boiled down:
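LUHMES neuronal precursors differentiated 2 days, replated without cAMP/GDNF, then exposed to chemicals for 24 h. Neurite area imaged by high-content microscopy after calcein-AM staining; Hoechst H-33342 marks viability. Bidirectional fit versus DMSO.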

The nature of test [17]: UKN2_HCS_IMR90_neural_migration: University of Konstanz (UKN) Leist Lab Neural Crest Cell Migration Assay in human induced IMR90 Pluripotent Stem Cells (UKN2) (AID 2284204). The settings on record: actives raise or lower the signal. The method, boiled down: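 Migration of human IMR90-derived neural crest cells into a stopper-defined gap is imaged after 24 h chemical treatment. Activity is fitted bidirectionally relative to DMSO.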

A short description of test [18]: CCTE_Mundy_HCI_hN2_NOG_NeuriteCount: CCTE's Neurite Outgrowth Assay in human hN2 cells for Neurite Count, Mundy Lab (AID 2284219; active = hit-call score of the fitted dose curve at least 0.9, where 1 is the maximum). An outline of the steps: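 In this morphology assay, hNP1-derived neurons received test chemical 2 h post-plating and were fixed two days later in warm paraformaldehyde/sucrose containing Hoechst 33342. Neurites, labelled by rabbit anti-βIII-tubulin (1:800) and Alexa Fluor-488 (1:500), were counted automatically.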

The nature of test [19]: CCTE_Mundy_HCI_hN2_NOG_NeuriteLength: CCTE's Neurite Outgrowth Assay in human hN2 cells for Neurite Length, Mundy Lab (AID 2284220; active = hit-call score of the fitted dose curve at least 0.9, where 1 is the maximum). An outline of the steps:
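Plate hNP1-derived neurons, then add chemical 2 h later as a 1/10 dilution. Stain with anti-βIII-tubulin then Alexa Fluor-488 secondary, and image automatically to measure neurite length.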

A short description of test [20]: CCTE_Mundy_HCI_hN2_NOG_NeuronCount: CCTE's Neurite Outgrowth Assay in human hN2 cells for Neuron Count, Mundy Lab (AID 2284221; active = hit-call score of the fitted dose curve at least 0.9, where 1 is the maximum). An outline of the steps:
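Read-out is the number of betaIII-tubulin-positive neurons imaged by automated high-content analysis, with DMSO as negative control.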

This is an account of results in PubChem BioAssay (EPA / NIEHS).

A word on the AC50: it is the midpoint of the concentration-response curve, whichever way the signal moves.

Records with an inconclusive call do not appear. Active and inactive are the calls of the source. Rule for the calls, unless noted: active = hit-call score of the fitted dose curve at least 0.9, where 1 is the maximum; inactive = score below 0.9.

Consider `COC(=O)[C@H]1[C@H]2C[C@@H]3c4[nH]c5cc(OC)ccc5c4CCN3C[C@H]2C[C@@H](OC(=O)c2cc(OC)c(OC)c(OC)c2)[C@@H]1OC`, for which the half-maximal activity concentration (AC50) in test [1] was 5.56 µM (active); in [2], 10 µM (active). The result in test [3] was inactive.

In the case of `CC(=O)CC(c1ccccc1)c1c(O)c2ccccc2oc1=O` (stereo not given), the compound was classed as inactive in test [1], in [2], in test [4], in test [5], in test [6] and in test [7]. For the same compound, the call in test [8], in test [9], in test [10], in [11], in test [12] and in [13] was inactive. Also, the compound was classed as inactive in [14] and in test [15].

`OCC(O)CO`: the call in [1], in [2], in test [16], in [4], in test [5] and in test [6] was inactive. For the same compound, the result in [7], in test [8], in test [9], in [10], in test [11] and in [12] was inactive. For the same compound, the compound was called inactive in test [13], in [14] and in test [15].

With `CN(C)CCCN1c2ccccc2Sc2ccc(Cl)cc21`, the AC50 in test [1] is 5.4 µM (active); in [2] it was 5.87 µM (active); in test [17], 8.89 µM (active); in test [16], 6.73 µM (active); in test [4] it was 4.53 µM (active); in [5], 11.8 µM (active). Further, the half-maximal activity concentration (AC50) in test [6] was 18.8 µM (active); in [7] it was 28.4 µM (active); in [8], 12.8 µM (active); in [10], 10.7 µM (active); in test [11], 12.8 µM (active); in test [12], 11.8 µM (active). In addition, the AC50 in test [13] was 11.8 µM (active); in test [18] it was 11 µM (active); in test [19] it was 14.3 µM (active); in test [20], 9.61 µM (active); in test [14] it was 21.1 µM (active). Besides, in [15], the compound was called inactive.

Turning to `Cc1occc(=O)c1O`, the outcome in [3] was inactive.

Take `Nc1nc(=S)c2[nH]cnc2[nH]1`: the AC50 in test [3] is 89.6 µM (active).

Regarding `O=C(O)CC(O)(CC(=O)O)C(=O)O`, the outcome in test [3] was inactive.

Regarding `O=C1NC(=O)C(c2ccccc2)(c2ccccc2)N1`, the compound was called inactive in [1], in test [2], in test [17], in test [16], in [4] and in [5]. For the same compound, the outcome in test [6], in [7], in test [10], in [11], in test [12] and in test [13] was inactive. In addition, the outcome in [18], in test [19], in [20] and in [15] was inactive.

For `CCc1nc(N)nc(N)c1-c1ccc(Cl)cc1`, the result in test [3] was inactive.
